Bioassay records deposited in PubChem by National Center for Advancing Translational Sciences (NCATS).
An excerpt weighted towards active compounds, which were near 12% of everything screened.
HP1b binding inh – inhibitors of HP1-beta chromodomain binding to methylated histone tails. AlphaScreen HP1-beta / biotin-H3K9me3 peptide binding. P83916. Potency, µM (highest dose often 114 µM), for inactives: top-dose activity change, negative = inhibition, hits mostly inhibitors. 390,000 compounds, 0.56% hits; further: nearly all actives have a fitted effect of over 70% in size
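AlphaScreen: HP1-beta (50 nM) preformed 30 min with biotin-H3(1-18)K9me3 peptide (50 nM) in PBS pH 7.4, 0.01% Tween-20. Compound added for 30 min at RT, then streptavidin donor/nickel chelate acceptor beads (10 ug/mL) for 30 min.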
BAZ2B block – blocks human BAZ2B. Q9UIF8. AlphaScreen BAZ2B-H3K14Ac peptide displacement. Potency, µM (top dose mostly 114 µM), for inactives: at the top dose activity change, negative = inhibition, hits mostly inhibitors. 360,000 compounds, 4.4% hits. AID 504333; further: on the % scale 0 is the no-effect control and ±100 the full control effect; nearly all actives have a fitted effect of over 60% in size
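Multi-concentration screen (max 110 uM) measuring displacement of acetylated histone H3 peptide from BAZ2B by AlphaScreen, using 50 nM protein, 50 nM peptide and 10 ug/mL streptavidin donor plus Ni-chelate acceptor beads.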
PLK1 PBD block – inhibitors of human PLK1 polo-box domain binding; P53350; Plk1 PBD binding of FITC phosphopeptide, fluorescence polarization; Potency, µM, inactives show max response, negative = inhibition, most hits filed as inhibitors; 360,000 compounds, 2.8% hits; further: series mostly up to about 57 µM; on the % scale 0 is the no-effect control and ±100 the full control effect; nearly all actives have a fitted effect of over 65% in size
Target sequence (P53350 whole entry, looked up, the tested form may be a part): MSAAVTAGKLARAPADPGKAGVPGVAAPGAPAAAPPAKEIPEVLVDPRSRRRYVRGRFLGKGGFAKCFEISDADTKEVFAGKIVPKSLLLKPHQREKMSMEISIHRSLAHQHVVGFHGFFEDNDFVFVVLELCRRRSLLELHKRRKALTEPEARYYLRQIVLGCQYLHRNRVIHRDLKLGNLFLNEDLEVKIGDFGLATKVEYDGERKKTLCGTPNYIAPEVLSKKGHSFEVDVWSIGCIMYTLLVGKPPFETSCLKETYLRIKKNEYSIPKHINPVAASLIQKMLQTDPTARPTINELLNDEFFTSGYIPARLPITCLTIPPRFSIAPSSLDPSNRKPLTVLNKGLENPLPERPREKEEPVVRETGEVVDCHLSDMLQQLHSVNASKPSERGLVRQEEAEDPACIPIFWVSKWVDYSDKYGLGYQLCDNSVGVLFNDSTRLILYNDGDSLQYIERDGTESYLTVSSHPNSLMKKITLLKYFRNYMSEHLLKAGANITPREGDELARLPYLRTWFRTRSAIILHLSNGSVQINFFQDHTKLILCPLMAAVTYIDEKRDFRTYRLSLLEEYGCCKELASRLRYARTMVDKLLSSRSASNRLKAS
Sfp inh – inhibitors of Bacillus subtilis Sfp phosphopantetheinyl transferase | Q9F4F7 | Biochemical Sfp PPTase activity, qHTS | Potency, µM, inactives show largest response in the series, negative = inhibition, actives largely listed as inhibitors | 310,000 compounds, 3.5% hits | AID 1490;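 further: the enzyme is Sfp with the accession as filed and its product quenches rhodamine fluorescence; 0% = enzyme reaction without inhibitor and -100% = no enzyme wells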
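Step 1, compound plus 15 nM Sfp-PPTase, 15 min, room temperature. Step 2, add rhodamine-CoA (5 uM) and BHQ-2-YbbR (12.5 uM). Step 3, read 525/598 nm fluorescence at 0 and 30 min.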
G9a block – G9a (human) methyltransferase inhibition. Q96KQ7. G9a H3K9 monomethylation, AlphaScreen, 2 h. Potency, µM (series often up to 102 µM), without a hit: at the top dose activity, negative = inhibition, usual class: inhibitors. 350,000 compounds, 8.8% hits; further: on the % scale 0 is the no-effect control and ±100 the full control effect; nearly all actives have a fitted effect of over 75% in size
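Chemiluminescent proximity detection of H3K9 monomethylation, read after 10 min bead incubation in the dark. Reaction: 20 nM G9a, 500 nM biotin-H3K9 peptide, 20 uM SAM cofactor, 2 h, room temperature, following 15 min enzyme-compound preincubation.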
JMJD2A Tudor inh – JMJD2A Tudor domain (human) inhibition; Potency, µM (highest dose often 114 µM), for the others: top-dose activity change, negative = inhibition, hits mostly inhibitors; 390,000 compounds, 4.4% hits; AlphaScreen JMJD2A-Tudor / H3K4me3 peptide binding; O75164; further: on the % scale 0 is the no-effect control and ±100 the full control effect; nearly all actives have a fitted effect of over 50% in size
Numbers without * were called inactive; ? = inconclusive; . = not tested or not shown; [ ] = remark or other dose. The call rests on the fitted dose curve; in most records, active means well fitted curve in the direction sought with a large enough effect; inconclusive means small, poorly fitted or top-dose-only effect, or another doubt; inactive means no such curve, though single readings can be large; an effect the other way counts as inactive or inconclusive. Potency means the concentration at half of the fitted maximal effect.

SMILES	HP1b binding inh	BAZ2B block	PLK1 PBD block	Sfp inh	G9a block	JMJD2A Tudor inh
O=C(/C=C/c1ccccc1)Nc1cccnc1	45.6%	-3.2%	-2.3%	-4.9%	.	-13.6%
CCOC(=O)Cc1csc(CC(N)=O)n1	20.8%	-23.6%	-6.1%	?	50.1µM*	-12.3%
CN1CCSc2ccc(C(=O)NCc3ccccc3)cc21	20.2%	?	-11.5%	-9.9%	39.8µM*	-19.7%
CCOc1ccc(C(C)C)cc1S(=O)(=O)Nc1cccc(-c2ccc(N3CCOCC3)nn2)c1	23.6%[57 µM]	-0.8%	.	.	2.8%[59 µM]	-10.9%
COc1cc(-c2[nH]nc3c2C(c2ccco2)C(C#N)=C(N)O3)cc(OC)c1OC (centres undefined)	-6.7%	-36.7%	29.9µM*	6.3%	-18.9%[59 µM]	?
CC(C)=NNc1nc(-c2ccc(N3C(=O)CCC3=O)cc2)cs1	13.1%	?	?	20µM*	?	-12.8%
CCN=c1scc(C)n1/N=C/c1cc(Br)c(O)c(OC)c1	?	12.6µM*	-14.2%	-23.9%	10µM*	79.4µM*
N#CC(C#N)=C(N)/C(C#N)=C/c1cc(O)c(O)c(O)c1	17.8µM*	11.2µM*	46.2%	39.8µM*	5.62µM*	17.8µM*
CCOC(=O)c1sc(N2C(=O)c3oc4ccccc4c(=O)c3C2c2ccc(C(C)(C)C)cc2)nc1C (centres undefined)	4.9%	0.8%	.	.	3.9%[59 µM]	-21.3%
Cc1ccc(OCCC(=O)N2CCN(c3ccc(O)cc3)CC2)cc1	-25.6%	-35.1%	-12.2%	56.2µM*	11.2µM*	14.1µM*
O=C(COC(=O)CCCN=C1NS(=O)(=O)c2ccccc21)NNC(=O)c1ccccc1	12.6%	6.9%	-4.6%	.	-16.7%[59 µM]	-7.5%
COC(=O)c1cc(S(=O)(=O)N2CCCCC2)ccc1N1CCOCC1	22.9%	4.3%	-0.9%	.	50.1µM*	-6.2%
Cc1ccc(NCN2C(=O)C3C4CCC(C4)C3C2=O)cc1 (centres undefined)	.	2.8%	.	1.1%	-3.1%	.
CC(=O)c1ccc(NC(=S)N2C(C)CCCC2C)cc1 (centres undefined)	.	10.9%	.	44.7µM*	50.1µM*	.
Cc1cccc(N(Cc2cc(=O)[nH]c3ccccc23)C(=O)C(C)C)c1	50.6%	-1.4%	-6.5%	23.4%	9.2%	-3.7%[11.4 µM]
O=C(On1c(-c2ccccc2)nc2ccccc2c1=O)c1ccco1	-3.9%	-29.2%	16.8µM*	-27.5%	?	89.1µM*
Cc1cc(Nc2nc3ccccc3c3nnc(C)n23)ccc1Br	44.2%	8.4%	.	.	4.1%[59 µM]	-14.1%
CC(=O)Nc1nc(-c2ccc3c(c2)CC(C)N3C(=O)C2CC2)c(C)s1 (centres undefined)	?	?	-16.2%	50.1µM*	25.1µM*	-31.5%
CCOC(=O)CN1C(=O)S/C(=C/c2ccc(C)o2)C1=O	1.0%	-38.6%	11.4%	-23.6%	31.6µM*	-21.8%
O=C(COc1ccc(/C=N/NS(=O)(=O)c2ccccc2)cc1)Nc1cccc(Cl)c1	26.9%	1.2%	1.1%	18.7%	50.1µM*	-22.6%
Cc1oc(-c2ccccc2F)nc1CS(=O)CC(=O)NC1CCCCC1 (centres undefined)	29.7%	6.5%	-8.6%	-2.4%	.	-3.5%
CC(C)C[C@@H](NC(=O)C1CCC(CNC(=O)[C@H](Cc2ccccc2)NC(=O)OC(C)(C)C)CC1)C(=O)O (some centres undefined)	11.3%	1.9%	1.6%	0.9%	?	28.2µM*
CC(=O)c1cccc(NC(=O)c2noc3c2CC(C)CC3)c1 (centres undefined)	15.2%	-0.3%	.	.	-3.4%[59 µM]	-9.3%
O=C(OCC(=O)N1CCN(c2ccccc2)CC1)c1ccc(O)cc1O	54.5%	16.2%	3.7%	-6.9%	.	-9.1%
Cc1ccc(N2CCN(S(=O)(=O)c3ccc(C)cc3)CC2)cc1	29.8%	-30.8%	-24.6%	-7.4%	8.3%	-17.0%
CCOC(=O)c1sc(NC(=O)c2ccoc2C)c(C(N)=O)c1C	15.0%	?	-3.9%	-10.1%	-46.7%	-8.8%
Cc1cc(C(=O)CN2CCCCC2)c(C)n1-c1ccc(F)cc1	-14.0%	?	-8.2%	7.3%	-12.9%[59 µM]	-28.9%
COc1ccc(Cn2c3nc4ccccc4nc3c3c(=O)n(Cc4ccco4)c(C)nc32)cc1	.	50.1µM*	.	7.94µM*	?	.
Cc1cc(=O)[nH]c(N/N=C/c2ccc(F)cc2)n1	16.1%	0.5%	-15.4%	-15.4%	?	-19.7%
CC1(C)CC(=O)C2=C(C1)NC(Nc1nc3ccccc3o1)=NC21CCCC1	-10.3%	3.9%	26.7µM*	12.5%	12.2%[59 µM]	?
